Results reported in publication PMC7862700, “An all-to-all approach to the identification of sequence-specific readers for epigenetic DNA modifications on cytosine”.

Experiments:
Test in all cases: DAPPL (digital affinity profiling via proximity ligation, sequencing); 10 mM Tris-HCl pH 7.5, 50 mM NaCl, 1 mM DTT, 4% glycerol, room temperature, 30 min; GST-TFs on glutathione beads, 16-mer random dsDNA library, 0.1% formaldehyde crosslink after washing; high values mean tight binding
Details in all cases: protein: recombinant; tags: N-terminal GST; dsDNA, one strand shown
FLI1 = target: T1, FLI1 (Homo sapiens, UniProt Q01543 1-452)
T1 sequence: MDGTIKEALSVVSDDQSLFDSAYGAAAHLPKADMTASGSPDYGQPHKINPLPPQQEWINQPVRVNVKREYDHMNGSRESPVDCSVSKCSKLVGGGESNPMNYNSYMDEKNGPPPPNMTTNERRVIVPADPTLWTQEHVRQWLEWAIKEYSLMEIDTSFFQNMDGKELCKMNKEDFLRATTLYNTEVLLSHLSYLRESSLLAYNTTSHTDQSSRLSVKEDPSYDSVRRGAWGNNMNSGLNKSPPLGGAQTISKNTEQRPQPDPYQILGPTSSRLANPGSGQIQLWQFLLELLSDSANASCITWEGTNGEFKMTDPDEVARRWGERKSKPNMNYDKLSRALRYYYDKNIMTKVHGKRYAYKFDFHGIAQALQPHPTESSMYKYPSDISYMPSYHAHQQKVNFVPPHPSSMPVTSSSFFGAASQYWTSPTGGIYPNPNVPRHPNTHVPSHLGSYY
Method in brief: (§1)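 The binding signal reported is, for every hexamer, its read frequency for a factor over its read frequency for the tag-only sample. Reads came from pools of yeast-expressed, GST-fused human transcription factors on glutathione beads, barcoded with DNA and mixed with that sample, which were incubated with 200 nmole of a random double-stranded 16-mer DNA library in Tris/NaCl/DTT/glycerol buffer at room temperature for 30 min. After washing, the pools were crosslinked with 0.1% formaldehyde, proximity-ligated with BsaI/T4 ligase for 1 h at 37 °C, PCR-amplified and sequenced on an Illumina NextSeq500.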

ELK1 = target: T2, ELK1 (Homo sapiens, UniProt P19419 1-428)
T2 sequence: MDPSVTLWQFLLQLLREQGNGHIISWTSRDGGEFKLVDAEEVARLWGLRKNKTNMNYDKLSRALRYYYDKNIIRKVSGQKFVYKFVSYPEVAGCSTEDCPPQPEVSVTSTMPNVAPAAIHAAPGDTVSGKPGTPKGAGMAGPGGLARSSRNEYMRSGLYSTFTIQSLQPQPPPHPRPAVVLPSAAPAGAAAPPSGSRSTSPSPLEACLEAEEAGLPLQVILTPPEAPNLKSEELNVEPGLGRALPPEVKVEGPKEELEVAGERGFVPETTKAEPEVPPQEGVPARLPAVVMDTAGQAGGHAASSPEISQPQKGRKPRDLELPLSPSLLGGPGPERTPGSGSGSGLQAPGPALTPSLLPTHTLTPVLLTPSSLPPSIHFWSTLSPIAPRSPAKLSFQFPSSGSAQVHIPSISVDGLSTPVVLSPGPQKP
Method in brief: as §1

GABPA = target: T3, GABPA (Homo sapiens, UniProt Q06546 1-454)
T3 sequence: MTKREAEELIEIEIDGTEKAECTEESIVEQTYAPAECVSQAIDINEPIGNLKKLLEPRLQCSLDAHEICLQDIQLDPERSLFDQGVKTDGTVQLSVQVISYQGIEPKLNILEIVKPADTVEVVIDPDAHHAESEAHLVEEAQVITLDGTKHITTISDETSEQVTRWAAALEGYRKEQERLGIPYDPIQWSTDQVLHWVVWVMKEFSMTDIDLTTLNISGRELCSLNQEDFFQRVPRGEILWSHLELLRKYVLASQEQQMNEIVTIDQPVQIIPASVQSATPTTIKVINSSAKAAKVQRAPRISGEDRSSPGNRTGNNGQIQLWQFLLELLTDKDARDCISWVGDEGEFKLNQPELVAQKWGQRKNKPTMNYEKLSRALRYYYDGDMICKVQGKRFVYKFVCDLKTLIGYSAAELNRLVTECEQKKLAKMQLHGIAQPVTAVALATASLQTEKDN
Method in brief: as §1

ERG = target: T4, ERG (Homo sapiens, UniProt P11308 1-479)
T4 sequence: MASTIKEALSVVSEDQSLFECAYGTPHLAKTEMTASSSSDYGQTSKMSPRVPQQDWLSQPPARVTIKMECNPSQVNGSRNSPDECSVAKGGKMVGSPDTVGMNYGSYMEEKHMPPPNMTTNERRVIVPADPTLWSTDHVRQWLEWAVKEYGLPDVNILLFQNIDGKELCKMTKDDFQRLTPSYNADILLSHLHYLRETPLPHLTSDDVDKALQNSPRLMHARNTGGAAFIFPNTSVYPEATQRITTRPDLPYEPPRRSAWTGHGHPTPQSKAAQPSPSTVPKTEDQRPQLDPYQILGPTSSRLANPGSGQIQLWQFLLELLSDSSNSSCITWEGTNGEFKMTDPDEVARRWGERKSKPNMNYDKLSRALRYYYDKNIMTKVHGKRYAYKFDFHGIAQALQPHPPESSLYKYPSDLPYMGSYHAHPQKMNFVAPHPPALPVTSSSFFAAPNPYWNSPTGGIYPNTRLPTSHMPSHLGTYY
Method in brief: as §1

ELF1 = ELF1 (Homo sapiens, UniProt P32519 1-619)
Method in brief: as §1

EHF = target: T5, EHF (Homo sapiens, UniProt Q9NZC4 1-300)
T5 sequence: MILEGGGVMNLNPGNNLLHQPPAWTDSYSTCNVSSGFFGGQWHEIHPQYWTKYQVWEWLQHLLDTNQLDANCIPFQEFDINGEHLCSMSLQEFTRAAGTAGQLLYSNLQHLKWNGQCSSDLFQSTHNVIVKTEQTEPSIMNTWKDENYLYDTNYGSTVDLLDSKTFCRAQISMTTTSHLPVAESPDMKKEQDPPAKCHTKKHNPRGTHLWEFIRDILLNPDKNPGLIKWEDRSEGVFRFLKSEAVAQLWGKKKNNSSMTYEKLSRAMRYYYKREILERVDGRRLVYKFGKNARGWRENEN
Method in brief: as §1

SPIB = SPIB (Homo sapiens, UniProt Q01892 1-262)
Method in brief: as §1

FEV = target: T6, FEV (Homo sapiens, UniProt Q99581 1-238)
T6 sequence: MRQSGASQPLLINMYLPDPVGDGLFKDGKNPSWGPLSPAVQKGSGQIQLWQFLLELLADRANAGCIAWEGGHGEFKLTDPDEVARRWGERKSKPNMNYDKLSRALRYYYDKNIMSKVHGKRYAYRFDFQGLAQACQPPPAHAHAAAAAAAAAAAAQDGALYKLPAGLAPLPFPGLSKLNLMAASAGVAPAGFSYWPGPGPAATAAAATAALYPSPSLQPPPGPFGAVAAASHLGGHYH
Method in brief: as §1

ETV5 = ETV5 (Homo sapiens, UniProt P41161 1-510)
Method in brief: as §1

SPIC = target: T7, SPIC (Homo sapiens, UniProt Q8N5J4 1-248)
T7 sequence: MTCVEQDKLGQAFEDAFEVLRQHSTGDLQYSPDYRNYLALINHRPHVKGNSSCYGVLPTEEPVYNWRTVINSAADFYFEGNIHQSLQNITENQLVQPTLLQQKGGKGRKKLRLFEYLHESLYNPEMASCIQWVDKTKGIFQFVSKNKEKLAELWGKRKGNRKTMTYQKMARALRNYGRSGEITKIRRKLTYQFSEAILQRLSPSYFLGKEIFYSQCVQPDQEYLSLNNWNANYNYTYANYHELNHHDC
Method in brief: as §1

ELF4 = ELF4 (Homo sapiens, UniProt Q99607 1-663)
Method in brief: as §1

ERF = target: T8, ERF (Homo sapiens, UniProt P50548 1-548)
T8 sequence: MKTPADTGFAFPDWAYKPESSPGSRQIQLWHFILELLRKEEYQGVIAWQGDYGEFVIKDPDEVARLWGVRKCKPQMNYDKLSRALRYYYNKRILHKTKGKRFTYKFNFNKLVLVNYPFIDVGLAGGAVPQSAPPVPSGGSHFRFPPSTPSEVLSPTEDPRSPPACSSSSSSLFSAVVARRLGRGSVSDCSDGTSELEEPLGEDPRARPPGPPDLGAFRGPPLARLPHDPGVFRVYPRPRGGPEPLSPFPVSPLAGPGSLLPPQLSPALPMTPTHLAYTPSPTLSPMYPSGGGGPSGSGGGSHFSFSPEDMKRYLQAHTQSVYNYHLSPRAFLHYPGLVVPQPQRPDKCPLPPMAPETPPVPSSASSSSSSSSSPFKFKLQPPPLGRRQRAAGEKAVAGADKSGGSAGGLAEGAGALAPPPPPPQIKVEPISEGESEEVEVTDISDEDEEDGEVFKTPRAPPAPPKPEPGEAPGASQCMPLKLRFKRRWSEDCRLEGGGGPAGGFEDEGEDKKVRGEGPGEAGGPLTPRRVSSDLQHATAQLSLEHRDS
Method in brief: as §1

ETS2 = target: T9, ETS2 (Homo sapiens, UniProt P15036 1-469)
T9 sequence: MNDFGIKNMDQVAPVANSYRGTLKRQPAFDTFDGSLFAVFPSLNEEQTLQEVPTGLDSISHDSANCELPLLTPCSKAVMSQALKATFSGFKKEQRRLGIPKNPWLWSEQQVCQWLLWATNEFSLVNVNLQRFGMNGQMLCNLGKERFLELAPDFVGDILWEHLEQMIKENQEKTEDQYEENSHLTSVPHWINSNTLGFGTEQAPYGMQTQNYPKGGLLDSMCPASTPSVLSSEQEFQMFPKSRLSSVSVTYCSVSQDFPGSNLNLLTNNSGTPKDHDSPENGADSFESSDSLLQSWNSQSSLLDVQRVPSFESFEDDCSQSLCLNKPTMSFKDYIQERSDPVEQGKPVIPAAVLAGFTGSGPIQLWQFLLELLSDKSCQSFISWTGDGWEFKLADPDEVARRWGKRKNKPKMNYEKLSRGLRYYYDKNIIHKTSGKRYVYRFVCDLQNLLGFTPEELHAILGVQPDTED
Method in brief: as §1

SPDEF = target: T10, SPDEF (Homo sapiens, UniProt O95238 1-335)
T10 sequence: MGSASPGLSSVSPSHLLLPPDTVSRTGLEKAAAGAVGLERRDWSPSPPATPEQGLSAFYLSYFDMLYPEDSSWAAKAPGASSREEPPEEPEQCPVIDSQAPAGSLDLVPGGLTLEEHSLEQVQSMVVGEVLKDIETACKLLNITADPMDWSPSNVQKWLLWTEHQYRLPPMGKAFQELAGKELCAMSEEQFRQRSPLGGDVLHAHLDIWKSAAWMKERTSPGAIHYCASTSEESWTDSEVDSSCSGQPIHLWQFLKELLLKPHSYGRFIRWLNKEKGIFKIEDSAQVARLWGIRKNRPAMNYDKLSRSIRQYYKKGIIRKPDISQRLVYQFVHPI
Method in brief: as §1

ETV3 = target: T11, ETV3 (Homo sapiens, UniProt P41162-2 1-143)
T11 sequence: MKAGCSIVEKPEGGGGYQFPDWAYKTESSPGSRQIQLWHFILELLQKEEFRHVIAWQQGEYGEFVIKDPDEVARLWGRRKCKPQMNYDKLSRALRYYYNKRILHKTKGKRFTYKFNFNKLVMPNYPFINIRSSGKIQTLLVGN
Method in brief: as §1

ETV6 = ETV6 (Homo sapiens, UniProt P41212 1-452)
Method in brief: as §1

Sequence of ETV6 (P41212 whole entry): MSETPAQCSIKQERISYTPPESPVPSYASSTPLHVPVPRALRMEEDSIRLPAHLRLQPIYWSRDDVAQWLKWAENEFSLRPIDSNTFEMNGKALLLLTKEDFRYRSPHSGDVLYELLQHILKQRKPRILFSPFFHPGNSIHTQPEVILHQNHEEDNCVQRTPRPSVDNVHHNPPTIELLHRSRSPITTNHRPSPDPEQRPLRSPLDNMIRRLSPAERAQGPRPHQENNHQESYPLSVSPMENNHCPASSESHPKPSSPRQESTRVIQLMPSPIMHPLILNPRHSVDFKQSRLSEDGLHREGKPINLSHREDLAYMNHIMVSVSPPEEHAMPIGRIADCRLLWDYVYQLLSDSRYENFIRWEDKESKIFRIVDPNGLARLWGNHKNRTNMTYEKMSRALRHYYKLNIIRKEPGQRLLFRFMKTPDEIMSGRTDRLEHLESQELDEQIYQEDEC
Sequence of ETV5 (P41161 whole entry): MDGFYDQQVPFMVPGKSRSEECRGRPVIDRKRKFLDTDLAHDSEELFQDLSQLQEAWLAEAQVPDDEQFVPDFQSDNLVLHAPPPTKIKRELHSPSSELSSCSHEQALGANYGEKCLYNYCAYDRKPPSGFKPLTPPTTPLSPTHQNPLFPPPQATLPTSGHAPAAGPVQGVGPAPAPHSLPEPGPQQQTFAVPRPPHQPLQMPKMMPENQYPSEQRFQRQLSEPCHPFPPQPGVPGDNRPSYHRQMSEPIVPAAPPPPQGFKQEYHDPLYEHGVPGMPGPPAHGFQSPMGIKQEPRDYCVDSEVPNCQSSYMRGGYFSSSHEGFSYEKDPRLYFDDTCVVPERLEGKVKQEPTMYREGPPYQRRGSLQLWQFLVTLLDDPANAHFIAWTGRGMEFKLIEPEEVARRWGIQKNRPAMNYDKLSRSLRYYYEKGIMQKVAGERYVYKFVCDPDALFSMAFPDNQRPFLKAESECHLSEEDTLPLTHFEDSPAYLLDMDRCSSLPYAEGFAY
Sequence of SPIB (Q01892 whole entry): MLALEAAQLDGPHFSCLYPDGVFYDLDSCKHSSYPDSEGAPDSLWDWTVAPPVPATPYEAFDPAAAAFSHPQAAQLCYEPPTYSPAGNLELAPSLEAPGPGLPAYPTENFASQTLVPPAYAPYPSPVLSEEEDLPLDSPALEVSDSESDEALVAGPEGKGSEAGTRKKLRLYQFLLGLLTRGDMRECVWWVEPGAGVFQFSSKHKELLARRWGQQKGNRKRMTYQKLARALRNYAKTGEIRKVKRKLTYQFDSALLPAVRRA
Sequence of ELF1 (P32519 whole entry): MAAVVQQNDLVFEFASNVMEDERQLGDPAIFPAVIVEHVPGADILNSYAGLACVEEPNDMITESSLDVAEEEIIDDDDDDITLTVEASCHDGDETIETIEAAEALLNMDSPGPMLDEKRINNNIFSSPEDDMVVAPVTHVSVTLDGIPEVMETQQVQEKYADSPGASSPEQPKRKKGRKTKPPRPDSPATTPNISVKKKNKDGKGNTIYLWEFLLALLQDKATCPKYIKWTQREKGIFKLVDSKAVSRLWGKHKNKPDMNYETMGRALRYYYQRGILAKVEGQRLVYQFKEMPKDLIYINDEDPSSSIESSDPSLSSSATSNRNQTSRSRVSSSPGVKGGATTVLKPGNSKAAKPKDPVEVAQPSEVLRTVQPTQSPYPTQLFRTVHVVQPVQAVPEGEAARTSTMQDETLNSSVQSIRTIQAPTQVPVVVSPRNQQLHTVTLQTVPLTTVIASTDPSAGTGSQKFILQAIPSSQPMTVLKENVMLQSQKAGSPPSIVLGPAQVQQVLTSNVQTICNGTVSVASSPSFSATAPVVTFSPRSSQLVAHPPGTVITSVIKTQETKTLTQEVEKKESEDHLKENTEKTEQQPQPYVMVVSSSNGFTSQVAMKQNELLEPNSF
Sequence of ELF4 (Q99607 whole entry): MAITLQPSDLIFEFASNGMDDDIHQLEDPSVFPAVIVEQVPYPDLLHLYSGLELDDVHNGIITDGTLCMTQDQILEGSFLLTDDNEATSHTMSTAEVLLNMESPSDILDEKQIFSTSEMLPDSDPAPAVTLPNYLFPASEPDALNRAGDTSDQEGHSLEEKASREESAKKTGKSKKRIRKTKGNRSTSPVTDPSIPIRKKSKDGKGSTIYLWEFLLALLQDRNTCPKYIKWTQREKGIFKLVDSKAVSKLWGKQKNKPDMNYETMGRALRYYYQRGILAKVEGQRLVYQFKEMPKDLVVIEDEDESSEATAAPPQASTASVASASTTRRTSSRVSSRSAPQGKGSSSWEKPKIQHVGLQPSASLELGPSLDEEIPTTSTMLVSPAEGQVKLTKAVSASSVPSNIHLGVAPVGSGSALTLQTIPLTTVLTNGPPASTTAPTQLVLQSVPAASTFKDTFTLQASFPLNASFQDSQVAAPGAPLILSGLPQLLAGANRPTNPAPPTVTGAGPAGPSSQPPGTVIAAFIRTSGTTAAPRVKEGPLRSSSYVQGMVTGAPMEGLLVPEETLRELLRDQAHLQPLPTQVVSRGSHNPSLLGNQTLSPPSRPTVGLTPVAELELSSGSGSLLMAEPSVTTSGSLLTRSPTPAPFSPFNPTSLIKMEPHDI

With AGCAAC the binding signal (FLI1) was 1 fold enrichment (6-mer frequency, TF over GST control), the binding signal (ELK1) was 1.03 fold enrichment (6-mer frequency, TF over GST control) and the binding signal (GABPA) was 1.06 fold enrichment (6-mer frequency, TF over GST control). For the same sequence, the binding signal (ERG) was 1.06 fold enrichment (6-mer frequency, TF over GST control), the binding signal (ELF1) was 1.08 fold enrichment (6-mer frequency, TF over GST control) and the binding signal (EHF) was 1.15 fold enrichment (6-mer frequency, TF over GST control). The binding signal (SPIB) was 1.08 fold enrichment (6-mer frequency, TF over GST control), the binding signal (FEV) was 1.08 fold enrichment (6-mer frequency, TF over GST control) and the binding signal (ETV5) was 1.06 fold enrichment (6-mer frequency, TF over GST control). The binding signal (SPIC) was 1.11 fold enrichment (6-mer frequency, TF over GST control), the binding signal (ELF4) was 1.1 fold enrichment (6-mer frequency, TF over GST control) and the binding signal (ERF) was 1.11 fold enrichment (6-mer frequency, TF over GST control). For the same sequence, the binding signal (ETS2) was 1.11 fold enrichment (6-mer frequency, TF over GST control), the binding signal (SPDEF) was 1.08 fold enrichment (6-mer frequency, TF over GST control) and the binding signal (ETV3) was 1.04 fold enrichment (6-mer frequency, TF over GST control). The binding signal (ETV6) was 1.06 fold enrichment (6-mer frequency, TF over GST control).
